This note sets out measurements from PubChem BioAssay (NCATS).

Records with an inconclusive call do not appear. Activity calls are given as the source filed them. Unless noted, calls come from the whole dose curve; as a rule, active = well fitted curve in either direction with a large enough effect (not every such curve was filed as active); inconclusive = small, poorly fitted or top-dose-only effect, or another doubt; inactive = flat fitted curve, though single readings scatter. Bounds are passed on as bounds.

In assay [1] the target is Lysosomal acid glucosylceramidase (Homo sapiens) (UniProt P04062). The assay can be described thus: Glucocerebrosidase-p2 (AID 348; in the data active = potency below about 10 µM; note: potency is the fitted concentration of half-maximal effect). The settings on record: purified GBA, blue fluorogenic substrate, 40 min. An outline of the steps:
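Compounds titrated from 0.6 nM upwards against 0.2 nM enzyme in pH 5.9 citric acid/KH2PO4, taurocholate, tween-20; blue fluorogenic substrate 80 uM, 40 min room temperature, stopped and read Ex 365/Em 440 for AC50.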

Assay [2] can be described thus: AP1 Signaling Pathway (AID 357). Note: % is set by controls: 0 for no effect and ±100 for the full control effect. The note with it: ME-180 AP-1-bla reporter, EGF-induced, beta-lactamase ratio, 5 h; at 7.69 µM (top of the series) unless noted. An outline of the steps: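 First, ME-180 AP-1-bla cells were cultured overnight at 37 °C in low-serum Opti-MEM. Next, titrated compounds with EC50 EGF were incubated 5 hours. Finally, CCF4 was added for 2.5 hours and the 460/530 nm ratio recorded.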

Assay [3] concerns the target Cytochrome P450 1A2 (Homo sapiens) (UniProt P05177). The assay can be described thus: p450-cyp1a2 (AID 410; calls by dose curve; note: potency is the fitted concentration of half-maximal effect;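 for activity change, negative = inhibition: -100% = full effect of reference inhibitor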). The note with it: recombinant CYP1A2, luciferin-ME demethylation, luminescence; series mostly up to 57 µM. An outline of the steps: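 Luminescent readout of luciferin formed from Luciferin-ME by human CYP1A2; data normalized against complete inhibition by 57 uM furafylline. Enzyme 20nM, substrate 100uM at Km, 100mM KPO4 buffer, 60 min reaction at room temperature.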

The nature of assay [4]: NFAT Signaling Pathway (AID 444).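 Note: carbachol stimulus at about its EC50 of 1 µM final; % is set by controls: 0 for no effect and ±100 for the full control effect.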 The settings on record: Jurkat NFAT-bla M1, carbachol, beta-lactamase ratio, 5 h; at 7.69 µM (top of the series) unless noted. In short, it runs like this:
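Read-out: CCF4 FRET ratio (460 nm/530 nm) after 1 h RT dye loading, used for %activity and AC50 from titration series. Cells: Jurkat NFAT-β-lactamase/M1 line, treated with compound plus 1 uM carbachol for 5 h, 37 °C.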

Assay [5] in a line: Stat Signaling Pathway (AID 446).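 Note: ME-180 cervical cancer cells given 40 pM IL-6 alongside compound; SIE-controlled beta-lactamase reporter measured as 460/530 nm FRET emission ratio; % is set by controls: 0 for no effect and ±100 for the full control effect.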 The note with it: ME-180 (cervical carcinoma) SIE beta-lactamase reporter, IL-6 stimulated, 5 h; at 7.69 µM (top of the series) unless noted. An outline of the steps: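 IL-6/STAT signaling read in ME-180 cells via an SIE beta-lactamase reporter. Stimulus was 40 pM IL-6 (its AC50) for 5 hrs, so both activation and inhibition register.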
The target of assay [6] is Glucocorticoid receptor (Homo sapiens) (UniProt P04150). The assay can be described thus: GR-EFC Redistribution (AID 451; calls by dose curve; note: potency is the fitted concentration of half-maximal effect). The settings on record: CHO-K1 GR-EFC translocation, beta-gal luminescence, 2 h. In short, it runs like this: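 Translocation of GR-ED fusion to nuclear EA restores b-gal, read by luminescence after 1 h room-temperature detection. Engineered CHO-K1 biosensor cells, 1,000/well, exposed 2 h at 37 C to titrations up to 46 uM final.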
Sequence of Glucocorticoid receptor (Homo sapiens) (P04150 whole entry, looked up, the tested form may be a part): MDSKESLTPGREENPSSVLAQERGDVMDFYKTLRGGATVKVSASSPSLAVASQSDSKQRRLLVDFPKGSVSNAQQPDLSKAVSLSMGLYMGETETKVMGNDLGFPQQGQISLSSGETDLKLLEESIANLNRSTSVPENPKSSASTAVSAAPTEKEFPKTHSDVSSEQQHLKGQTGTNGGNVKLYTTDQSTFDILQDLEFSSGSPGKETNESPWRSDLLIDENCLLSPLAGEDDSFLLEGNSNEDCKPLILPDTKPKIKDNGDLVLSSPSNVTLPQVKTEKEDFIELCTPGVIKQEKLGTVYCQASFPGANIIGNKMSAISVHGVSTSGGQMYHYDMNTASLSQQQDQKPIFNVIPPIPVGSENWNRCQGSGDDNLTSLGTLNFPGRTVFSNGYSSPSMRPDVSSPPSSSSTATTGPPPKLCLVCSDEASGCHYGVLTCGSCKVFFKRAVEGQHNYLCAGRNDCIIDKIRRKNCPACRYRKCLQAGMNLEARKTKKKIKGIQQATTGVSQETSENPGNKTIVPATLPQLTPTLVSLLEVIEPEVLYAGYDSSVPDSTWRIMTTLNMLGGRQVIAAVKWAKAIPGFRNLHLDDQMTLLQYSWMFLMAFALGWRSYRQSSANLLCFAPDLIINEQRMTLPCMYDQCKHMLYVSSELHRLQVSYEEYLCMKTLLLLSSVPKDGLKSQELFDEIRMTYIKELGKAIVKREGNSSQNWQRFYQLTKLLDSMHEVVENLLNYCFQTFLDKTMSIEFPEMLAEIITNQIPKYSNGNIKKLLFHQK

Assay [7] has as its target Mitogen-activated protein kinase 10 (Mus musculus) (UniProt Q61831). The assay can be described thus: JNK3 AlphaScreen Assay (AID 530).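 Note: kinase came from lysate of stimulated human HepG2 cells; signal reports phosphorylation of biotinylated GST-cJun 1-79 at Ser73 with 10 µM ATP; % is set by controls: 0 for no effect and ±100 for the full control effect.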 The note with it: JNK3 lysate, c-Jun phosphorylation; series mostly up to 57.1 µM. An outline of the steps: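 Compound titrations were preincubated 15 minutes at room temperature with substrate, antibody and pre-activated JNK3-containing HepG2 lysate. Reactions were started with 10 uM ATP and stopped with EDTA-containing bead buffer for AlphaScreen detection.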
For orientation: In Alpha technology, singlet oxygen from a donor bead excites a nearby acceptor bead.

In assay [8] the target is 3',5'-cyclic-AMP phosphodiesterase 4B (Homo sapiens) (UniProt Q07343). The assay is described as follows: qHTS Assay for Inhibitors of PDE-IV (AID 607; active = well fitted activation curve with a large enough effect in the main read-out, with a control signal flat, not every such curve was filed as active; note: % of control where 0% means no effect). The settings on record: HEK293 ACTOne CNG channel cells, membrane potential fluorescence; series mostly up to 22.9 µM. An outline of the steps: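 Live HEK293 cells with a modified cyclic nucleotide-gated (CNG) channel report intracellular cAMP via membrane-potential dye fluorescence (ex 535/em 590 nm). Endogenous PDE-IV was targeted. Compounds were tested at up to 22.9 uM final; RO 20-1724 100 uM served as control.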
Sequence of 3',5'-cyclic-AMP phosphodiesterase 4B (Homo sapiens) (Q07343 whole entry, looked up): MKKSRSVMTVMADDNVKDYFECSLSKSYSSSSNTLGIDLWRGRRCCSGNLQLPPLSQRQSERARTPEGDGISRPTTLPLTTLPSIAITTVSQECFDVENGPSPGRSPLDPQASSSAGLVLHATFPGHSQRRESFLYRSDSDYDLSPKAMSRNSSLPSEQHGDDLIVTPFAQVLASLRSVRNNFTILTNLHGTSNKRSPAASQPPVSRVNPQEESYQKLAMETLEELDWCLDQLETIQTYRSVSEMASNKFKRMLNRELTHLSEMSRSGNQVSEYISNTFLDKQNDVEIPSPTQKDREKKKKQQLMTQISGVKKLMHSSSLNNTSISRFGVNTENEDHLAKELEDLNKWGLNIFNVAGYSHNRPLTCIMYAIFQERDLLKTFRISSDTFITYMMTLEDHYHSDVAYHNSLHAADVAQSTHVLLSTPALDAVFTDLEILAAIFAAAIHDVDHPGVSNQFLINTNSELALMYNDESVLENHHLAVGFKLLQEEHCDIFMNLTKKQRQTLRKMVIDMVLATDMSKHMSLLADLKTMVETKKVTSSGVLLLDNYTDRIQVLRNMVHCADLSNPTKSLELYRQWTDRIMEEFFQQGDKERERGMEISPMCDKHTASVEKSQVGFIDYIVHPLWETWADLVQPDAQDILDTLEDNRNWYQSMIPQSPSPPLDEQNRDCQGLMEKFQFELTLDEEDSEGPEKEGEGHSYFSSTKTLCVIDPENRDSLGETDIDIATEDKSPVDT
For orientation: In qHTS, concentration-response curves come from the screen itself.

Assay [9] deals with Cytochrome P450 3A4 (Homo sapiens) (UniProt P08684). The assay can be described thus: qHTS Assay for Activators of Cytochrome P450 3A4 (AID 885; active = well fitted curve in the direction sought with a large enough effect; an effect the other way counts as inactive or inconclusive; note: nearly all actives have a fitted effect of over 65% in size; note: potency is the fitted concentration of half-maximal effect). The note with it: recombinant CYP3A4, Luciferin-PPXE luminescence, 60 min; series mostly up to 57.1 µM. In short, it runs like this:
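Quantitative HTS format: compounds preincubated with 20nM human CYP3A4 and Luciferin-PPXE substrate at KM, reaction started by NADPH regeneration, stopped after 60 min, luciferase luminescence read 20 min later.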

The nature of assay [10]: qHTS Assay for Lipid Storage Modulators (AID 1519; calls by dose curve). The note with it: Drosophila S3 cells, BODIPY lipid droplet/cell ratio, laser cytometry, cells loaded with oleic acid; for activity change, negative = inhibition: at 57.5 µM (top of the series). In short, it runs like this:
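Cells seeded at 5,000 per well were treated with compounds over a concentration series and loaded with oleic acid (400 uM, as added). Lipid droplet fluorescence (488 nm excitation, 500-530 nm channel) was read by laser-scanning cytometry and normalized to 20 uM Triacsin C.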

Assay [11] in a line: Primary qHTS for small molecule stabilizers of the endoplasmic reticulum resident proteome: Secreted ER Calcium Modulated Protein (SERCaMP) assay (AID 1508630; active = well fitted curve in the direction sought with a large enough effect; an effect the other way counts as inactive or inconclusive; note: % is set by controls: 0 for no effect and ±100 for the full control effect). The settings on record: SH-SY5Y GLuc-SERCaMP (Gaussia luciferase released on ER calcium loss) secretion, thapsigargin, luminescence; series mostly up to 38.4 µM. An outline of the steps:
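GLuc-SERCaMP-expressing SH-SY5Y cells, pretreated 16 h with compound, are challenged with thapsigargin to empty ER calcium stores; after 4 h, coelenterazine is added directly to the medium and luminescence is imaged.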

The mark [12] stands for this setting: measured here: cell count channel max response.
The mark [13] stands for this setting: measured here: lipid channel max response.

Sequence of Cytochrome P450 3A4 (Homo sapiens) (P08684 whole entry, looked up): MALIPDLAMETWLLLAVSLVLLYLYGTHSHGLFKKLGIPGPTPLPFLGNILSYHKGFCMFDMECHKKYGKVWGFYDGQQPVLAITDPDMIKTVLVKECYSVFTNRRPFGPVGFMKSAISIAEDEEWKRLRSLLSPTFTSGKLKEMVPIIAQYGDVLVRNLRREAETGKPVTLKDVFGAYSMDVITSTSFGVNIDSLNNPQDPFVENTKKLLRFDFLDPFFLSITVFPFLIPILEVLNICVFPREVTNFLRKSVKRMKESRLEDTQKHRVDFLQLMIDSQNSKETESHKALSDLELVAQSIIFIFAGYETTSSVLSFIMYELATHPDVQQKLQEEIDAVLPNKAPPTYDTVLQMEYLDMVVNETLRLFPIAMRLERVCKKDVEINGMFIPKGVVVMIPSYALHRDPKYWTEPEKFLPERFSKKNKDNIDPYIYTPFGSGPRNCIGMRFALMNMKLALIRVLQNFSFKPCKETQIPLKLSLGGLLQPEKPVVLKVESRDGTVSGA
Sequence of Lysosomal acid glucosylceramidase (Homo sapiens) (P04062 whole entry, looked up): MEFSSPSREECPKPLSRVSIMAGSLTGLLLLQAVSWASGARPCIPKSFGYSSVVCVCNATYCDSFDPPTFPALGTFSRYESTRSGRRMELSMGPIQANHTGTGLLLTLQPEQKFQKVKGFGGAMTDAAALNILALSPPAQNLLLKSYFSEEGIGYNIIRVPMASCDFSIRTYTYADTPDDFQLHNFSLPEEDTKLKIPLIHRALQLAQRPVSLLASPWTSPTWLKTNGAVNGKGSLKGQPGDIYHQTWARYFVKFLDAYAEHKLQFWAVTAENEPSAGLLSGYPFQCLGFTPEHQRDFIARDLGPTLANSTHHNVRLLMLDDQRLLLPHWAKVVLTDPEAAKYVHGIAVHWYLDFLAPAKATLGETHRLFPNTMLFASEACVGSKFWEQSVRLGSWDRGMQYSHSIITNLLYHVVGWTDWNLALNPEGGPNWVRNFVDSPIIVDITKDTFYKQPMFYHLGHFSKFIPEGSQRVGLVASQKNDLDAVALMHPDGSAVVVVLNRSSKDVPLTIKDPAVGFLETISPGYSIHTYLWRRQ
Sequence of Cytochrome P450 1A2 (Homo sapiens) (P05177 whole entry, looked up): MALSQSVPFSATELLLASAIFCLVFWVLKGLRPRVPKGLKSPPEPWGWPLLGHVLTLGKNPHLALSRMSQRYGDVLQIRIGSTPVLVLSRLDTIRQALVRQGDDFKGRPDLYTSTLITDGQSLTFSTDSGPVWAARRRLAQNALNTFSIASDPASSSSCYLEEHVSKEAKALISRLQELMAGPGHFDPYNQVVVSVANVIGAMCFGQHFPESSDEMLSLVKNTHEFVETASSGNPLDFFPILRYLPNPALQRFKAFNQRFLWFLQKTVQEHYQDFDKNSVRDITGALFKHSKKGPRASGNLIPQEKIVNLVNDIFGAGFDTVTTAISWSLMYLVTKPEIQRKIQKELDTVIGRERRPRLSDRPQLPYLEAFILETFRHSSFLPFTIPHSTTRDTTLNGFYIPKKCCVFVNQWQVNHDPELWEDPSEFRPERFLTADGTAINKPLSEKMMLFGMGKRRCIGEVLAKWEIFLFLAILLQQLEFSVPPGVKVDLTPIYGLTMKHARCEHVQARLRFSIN

Regarding `O=C(c1cccc(F)c1)N1CCC2(CC1)CCN(c1cccc(-c3ccccc3)c1)CC2`, the Potency in [1] was > 11.4 µM (inactive); in [3], 20 µM (active); in assay [6], > 46 µM (inactive); in assay [9], 5.01 µM (active). Also, the activity change, negative = inhibition in [2] is -4.91% (inactive); in assay [4] it was 4.3% (inactive); in assay [10], -5.71% (inactive). In addition, the activity, negative = inhibition in [5] was -10.4% (inactive). Also, the molecule was called inactive in [7]. The Potency entry in [8] and in assay [11] was “inactive” throughout. Also, the results for the max response in assay [10] (setting [12]) and in assay [10] (setting [13]) were -11.6% and -13.5%, respectively.
Turning to `CC(C)NC(=O)N1CC[C@@]2(CCCN(C(=O)c3csnn3)C2)C1`, the Potency was > 11.4 µM (inactive) in [1] and > 46 µM (inactive) in assay [6]. Moreover, the figures for the activity change, negative = inhibition in assay [2], in assay [4] and in assay [10] were 8.93% (inactive), 20.3% (inactive) and -0.319% (inactive), respectively. The Potency result in [3], in assay [8], in [9] and in [11] was “inactive” in each case. For the same molecule, the activity, negative = inhibition in [5] was 10.6% (inactive). Moreover, the molecule was called inactive in assay [7]. Besides, the results for the max response in [10] (setting [12]) and in assay [10] (setting [13]) were 4.92% and 7.3%, respectively.
Take `CN1CCCC2(CCN(C(=O)c3cnccn3)CC2)C1`: the Potency in assay [1] is > 11.4 µM (inactive); in [6], > 46 µM (inactive). The activity change, negative = inhibition in [2] was -9.74% (inactive); in assay [4], -25% (inactive); in assay [10], -0.798% (inactive). In addition, the Potency result in assay [3], in assay [8], in assay [9] and in [11] was “inactive” each time. Further, in [5], the activity, negative = inhibition was 3.76% (inactive). Also, the result in assay [7] was inactive. In addition, the max response in assay [10] (setting [12]) was determined as 2.95%; in [10] (setting [13]) it was 3.48%.
As to `O=C(c1ccco1)N1CCC2(CC1)CN(C(c1ccccc1)c1ccccc1)C2`, the values for the Potency in [1], in assay [6] and in assay [9] were > 11.4 µM (inactive), > 46 µM (inactive) and 10 µM (active), respectively. The activity change, negative = inhibition was -3.72% (inactive) in assay [2], 11% (inactive) in [4] and 2.1% (inactive) in assay [10]. The Potency result in [3], in [8] and in assay [11] was “inactive” in each case. Moreover, the activity, negative = inhibition in assay [5] is -4.65% (inactive). In assay [7], the molecule was classed as inactive. For the same molecule, the figures for the max response in assay [10] (setting [12]) and in assay [10] (setting [13]) were 5.15% and 9.48%, respectively.
As to `CS(=O)(=O)N1CCC2(CCN(Cc3ccncc3)CC2)CC1`, the figures for the Potency in [1] and in assay [6] were > 11.4 µM (inactive) and > 46 µM (inactive), respectively. In addition, the figures for the activity change, negative = inhibition in assay [2], in assay [4] and in assay [10] were -1.98% (inactive), -4.26% (inactive) and 5.08% (inactive), respectively. Further, the Potency result in assay [3], in [8], in [9] and in assay [11] was “inactive” each time. Further, the activity, negative = inhibition in [5] was 10.3% (inactive). In [7], the molecule was classed as inactive. The max response in assay [10] (setting [12]) came out at 9.75%; in assay [10] (setting [13]), 18.4%.
Turning to `Cn1cccc1C(=O)N1CCC[C@@]2(CCN(Cc3cc(C(F)(F)F)cc(C(F)(F)F)c3)C2)C1`, the Potency in assay [1] was > 11.4 µM (inactive); in assay [6] it was > 46 µM (inactive). The values for the activity change, negative = inhibition in [2], in assay [4] and in assay [10] were 8.92% (inactive), 7.04% (inactive) and -3.99% (inactive), respectively. For the same molecule, the Potency entry in assay [3], in assay [8], in assay [9] and in assay [11] was “inactive” each time. Besides, the activity, negative = inhibition in assay [5] was 8.87% (inactive). Also, the molecule was classed as inactive in [7]. In addition, the max response in assay [10] (setting [12]) was -0.0419%; in assay [10] (setting [13]), -1.35%.
